Results from PubChem BioAssay (NCATS).
Several values for one entry are separate records, joined by “and”; a condition that tells them apart may be missing. Identical values can stand only once. Inconclusive results are not listed. Activity calls are given as the source filed them. Unless noted, calls come from the whole dose curve; as a rule, active = well fitted curve in the direction sought with a large enough effect; inconclusive = small, poorly fitted or top-dose-only effect, or another doubt; inactive = no such curve, though single readings can be large; an effect the other way counts as inactive or inconclusive.

Legend:
[1] = target: Glucocorticoid receptor (Homo sapiens) (UniProt P04150); assay: GR-GFP Redistribution (AID 450;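 active = compounds whose dose series gives a full or clear partial fitted curve of increased nuclear translocation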; note: potency is the fitted concentration of half-maximal effect); conditions: U2OS GR-GFP nuclear translocation, laser cytometry, 2 h
Chain of Glucocorticoid receptor (Homo sapiens) (P04150 whole entry, looked up, the tested form may be a part): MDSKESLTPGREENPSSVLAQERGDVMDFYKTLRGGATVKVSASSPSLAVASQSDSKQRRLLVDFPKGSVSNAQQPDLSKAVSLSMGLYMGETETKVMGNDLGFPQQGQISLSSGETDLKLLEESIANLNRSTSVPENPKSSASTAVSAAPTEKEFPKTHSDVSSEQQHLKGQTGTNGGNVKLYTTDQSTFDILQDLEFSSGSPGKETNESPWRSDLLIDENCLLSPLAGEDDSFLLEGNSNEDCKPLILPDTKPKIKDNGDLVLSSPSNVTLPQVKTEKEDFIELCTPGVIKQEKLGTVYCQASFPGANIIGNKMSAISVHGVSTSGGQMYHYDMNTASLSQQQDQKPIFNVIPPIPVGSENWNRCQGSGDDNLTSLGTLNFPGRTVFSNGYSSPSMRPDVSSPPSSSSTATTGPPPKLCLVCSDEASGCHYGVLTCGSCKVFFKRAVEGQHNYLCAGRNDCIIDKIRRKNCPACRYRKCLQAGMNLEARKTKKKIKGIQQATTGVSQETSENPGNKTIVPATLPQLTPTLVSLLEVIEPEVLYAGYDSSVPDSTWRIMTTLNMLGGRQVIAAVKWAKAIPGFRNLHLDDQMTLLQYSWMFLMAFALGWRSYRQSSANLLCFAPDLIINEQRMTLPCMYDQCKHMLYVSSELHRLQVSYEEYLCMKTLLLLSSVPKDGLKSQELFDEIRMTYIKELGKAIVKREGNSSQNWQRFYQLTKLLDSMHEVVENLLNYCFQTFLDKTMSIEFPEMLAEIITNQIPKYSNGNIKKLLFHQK

[2] = target: Glucocorticoid receptor (Homo sapiens) (UniProt P04150); assay: GR-EFC Redistribution (AID 451; calls by dose curve; note: potency is the fitted concentration of half-maximal effect); conditions: CHO-K1 GR-EFC translocation, beta-gal luminescence, 2 h
In short: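 CHO-K1 cells stably expressing nuclear-localized β-gal enzyme acceptor and GR fused C-terminally to the enzyme donor fragment; ligand-driven nuclear translocation restores β-gal by complementation. Compounds titrated up to 46 uM final, 2 h at 37 °C; luminescence read.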

[3] = target: Mitogen-activated protein kinase 10 (Mus musculus) (UniProt Q61831); assay: JNK3 AlphaScreen Assay (AID 530; active = well fitted curve in either direction with a large enough effect, not every such curve was filed as active;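 note: kinase came from lysate of stimulated human HepG2 cells; signal reports phosphorylation of biotinylated GST-cJun 1-79 at Ser73 with 10 µM ATP; % is set by controls: 0 for no effect and ±100 for the full control effect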); conditions: JNK3 lysate, c-Jun phosphorylation; series mostly up to 57.1 µM
In short: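 Biotinylated GST-cJun(1-79) served as substrate for JNK3 in HepG2 lysates stimulated with IL-1beta and TNF-alpha. ATP was 10 uM final, pH 7.6. Ser73 phosphorylation was quantified by AlphaScreen (680 nm excitation).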

[4] = Cell Viability - N2a (AID 540); conditions: N2a mouse neuroblastoma cell viability; activity change, negative = cytotoxicity: at 92.2 µM (top of the series);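 note: cells exposed to compound for 40 h at 37 °C; plate controls were DMSO alone for no effect and tamoxifen control for full effect; nearly all actives have a fitted effect of over 45% in size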
In short: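 In this qHTS cytotoxicity screen, ATP-dependent luciferase luminescence reports viable N2a cells after a 40 hr compound exposure in complete culture medium. Potencies are AC50 values from standard Hill equation fits.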

[5] = Cell Viability - HUV-EC-C (AID 542); conditions: HUV-EC-C endothelial cell viability, qHTS; series mostly up to 92.2 µM;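 note: cells exposed to compound for 40 hours; % is set by controls: 0 for no effect and ±100 for the full control effect; nearly all actives have a fitted effect of over 35% in size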
In short: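 Concentration-dependent ATP loss in HUV-EC-C cells is the measure. Exposure lasts 40 hr at 37 °C; luminescence follows CellTiter-Glo addition, and Hill fits give AC50.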

[6] = Cell Viability - Renal Proximal Tubule (AID 545); conditions: renal proximal tubule cells viability, primary cells of rat origin; activity change, negative = cytotoxicity: at 91.7 µM (top of the series);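 note: cells exposed to compound for 40 hours; nearly all actives have a fitted effect of over 40% in size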
In short: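 Viability taken as intracellular ATP (CellTiter-Glo luminescence) after 40 hr, 37 °C compound treatment of primary proximal tubule cells from rat kidney, 1000 cells/well; Hill-equation fits of qHTS concentration-response data gave AC50.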

[7] = Cell Viability - Mesenchymal (AID 546); conditions: mesenchymal cells viability, qHTS; activity change, negative = cytotoxicity: at 91.7 µM (top of the series);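 note: cells exposed to compound for 40 hours before reading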
In short: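 In this qHTS cytotoxicity format, glomerulus-derived human mesenchymal kidney cells received compound for 40 hr, then luciferase-based ATP quantitation. Concentration-response data were fitted with the Hill equation.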

[8] = target: 3',5'-cyclic-AMP phosphodiesterase 4B (Homo sapiens) (UniProt Q07343); assay: qHTS Assay for Inhibitors of PDE-IV (AID 607; active = well fitted activation curve with a large enough effect in the main read-out, with a control signal flat, not every such curve was filed as active; note: % of control where 0% means no effect); conditions: HEK293 ACTOne CNG channel cells, membrane potential fluorescence; series mostly up to 22.9 µM
Chain of 3',5'-cyclic-AMP phosphodiesterase 4B (Homo sapiens) (Q07343 whole entry, looked up): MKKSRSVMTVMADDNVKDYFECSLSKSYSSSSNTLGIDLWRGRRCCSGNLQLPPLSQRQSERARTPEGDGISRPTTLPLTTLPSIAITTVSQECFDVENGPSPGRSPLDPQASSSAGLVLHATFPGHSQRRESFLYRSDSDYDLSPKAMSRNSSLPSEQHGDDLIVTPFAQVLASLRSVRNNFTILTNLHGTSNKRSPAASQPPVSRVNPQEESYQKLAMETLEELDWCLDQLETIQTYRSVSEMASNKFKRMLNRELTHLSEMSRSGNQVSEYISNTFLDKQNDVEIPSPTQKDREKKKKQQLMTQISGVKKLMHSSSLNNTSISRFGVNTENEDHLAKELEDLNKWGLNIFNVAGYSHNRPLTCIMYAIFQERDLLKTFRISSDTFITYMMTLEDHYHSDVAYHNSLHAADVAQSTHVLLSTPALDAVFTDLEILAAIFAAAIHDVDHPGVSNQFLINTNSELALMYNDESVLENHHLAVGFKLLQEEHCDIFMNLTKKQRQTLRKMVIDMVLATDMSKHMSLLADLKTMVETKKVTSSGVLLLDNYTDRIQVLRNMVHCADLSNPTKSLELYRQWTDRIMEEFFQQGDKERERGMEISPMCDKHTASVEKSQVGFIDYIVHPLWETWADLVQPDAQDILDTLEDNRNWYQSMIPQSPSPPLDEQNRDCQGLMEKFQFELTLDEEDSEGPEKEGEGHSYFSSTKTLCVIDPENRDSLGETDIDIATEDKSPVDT
In short: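 Cell-based read-out of cAMP via a modified cyclic nucleotide-gated channel and membrane potential dye (535/590 nm) in HEK293 cells expressing PDE4 endogenously. Compounds tested up to 22.9 uM final; 100 uM RO 20-1724 reference.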

[9] = Cellular Toxicity (caspase-3) HepG2 (AID 654); conditions: HepG2 caspase-3 activation, luminescence; series mostly up to 92.2 µM;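 note: cells exposed to compound for 16 hours before reading; 0% = DMSO alone and 100% = caspase signal from 100 µM tamoxifen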
In short: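 Concentration-response AC50 values reflect caspase-3/7 induction in HepG2 cells after 16 hours of compound exposure, quantified by luminescence from liberated aminoluciferin and referenced to 100 uM tamoxifen as full stimulation.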

[10] = Cellular Toxicity (caspase-3) Jurkat (AID 655); conditions: Jurkat caspase-3 activation, luminescence, DMSO = 0%, tamoxifen = 100%; at 92.2 µM (top of the series);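 note: cells exposed to compound for 16 h at 37 °C before reading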
In short: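 Luminescent Caspase-Glo 3/7 read-out (20 min, room temperature) after 16 h compound treatment at 37 C of 5000 Jurkat cells per well. AC50 derived by Hill-equation fitting, scaled between DMSO basal and 100 uM tamoxifen stimulation.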

[11] = Cellular Toxicity (caspase-3) HUV-EC-C (AID 656); conditions: HUV-EC-C cells, caspase-3 activation (apoptosis); series mostly up to 92.2 µM
In short: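 Luminescent Caspase-Glo 3/7 readout after 16 h, 37 °C compound exposure of HUV-EC-C endothelial cells, 1000 per well, complete medium. AC50 derived by Hill fitting, with DMSO as baseline and 100 uM tamoxifen as full activation.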

[12] = Cellular Toxicity (caspase-3) SHSY5Y (AID 657); conditions: SH-SY5Y caspase-3 activation, DMSO zero, 10 µM staurosporine = 100%; series mostly up to 91.7 µM
In short: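 Luminescent Caspase-Glo 3/7 read-out, 1 hr room temperature, follows 16 hours of compound treatment of SH-SY5Y cells at 37 °C. Normalization: DMSO basal, 10 uM staurosporine as 100%; AC50 values from Hill-equation concentration-response fits.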

[13] = Cellular Toxicity (caspase-3) BJ (AID 658); conditions: BJ fibroblasts, luminescence, normalized: DMSO 0%, staurosporine 100%; series mostly up to 91.7 µM;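 note: 0% = DMSO basal and 100% = 10 µM staurosporine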
In short: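 Plated BJ cells (1000/well) rested 5 hr, received compound for 16 hr at 37 °C, then Caspase-Glo 3/7 reagent for 1 hr at room temperature before luminescence reading.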

[14] = Cellular Toxicity (caspase-3) MRC-5 (AID 659); conditions: MRC-5 cells, luminescence; Potency: caspase-3 activation; series mostly up to 91.7 µM;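 note: 0% = DMSO basal and 100% = 10 µM staurosporine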
In short: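 Apoptosis readout in MRC-5 cells: luciferase light generated after caspase 3/7 cleaves a peptide-aminoluciferin substrate, measured post 16 hr compound incubation at 37 °C.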

[15] = Cellular Toxicity (caspase-3) Mesangial (AID 660); conditions: mesangial cells, normalized: DMSO 0%, 100 µM tamoxifen 100%; at 91.7 µM (top of the series);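 note: combined caspase 3 and 7 activity read by Caspase-Glo luminescence; cells exposed to compound for 16 h before the caspase read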
In short: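 AC50 values come from Hill-equation fits of caspase 3/7 activation, measured as Caspase-Glo luminescence in human glomerular mesangial cells exposed to compound for 16 h at 37 °C; 100% set by 100 uM tamoxifen.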

[16] = Cellular Toxicity (caspase-3) SK-N-SH (AID 661); conditions: SK-N-SH caspase-3 activation, qHTS; series mostly up to 91.7 µM;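 note: 0% = DMSO basal and 100% = 10 µM staurosporine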
In short: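 Apoptosis readout in SK-N-SH neuroblastoma: Caspase-Glo 3/7 luminescence following 16 hr treatment in complete culture medium. Normalization used DMSO and 10 uM staurosporine controls.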

[17] = Cell Viability - NIH 3T3 (AID 541); conditions: NIH 3T3 cell viability, qHTS; at 92.2 µM (top of the series);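 note: cells exposed to compound for 40 hours; plate controls were DMSO alone for no effect and tamoxifen positive control for full effect; nearly all actives have a fitted effect of over 25% in size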
In short: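 In this cytotoxicity screen, acute toxicity is scored as an ATP drop measured by CellTiter-Glo in NIH 3T3 fibroblasts following a 40 hr, 37 °C incubation with compound.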

[18] = Cell Viability - H-4-II-E (AID 543); conditions: H-4-II-E rat hepatoma viability; series mostly up to 92.2 µM;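 note: cells exposed to compound for 40 hours; % is set by controls: 0 for no effect and ±100 for the full control effect; nearly all actives have a fitted effect of over 35% in size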
In short: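 AC50 from Hill-modelled qHTS concentration-response curves. H-4-II-E rat hepatoma cells in complete medium, 40 hr exposure at 37 °C, viability by CellTiter-Glo ATP luminescence.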

[19] = Cell Viability - SH-SY5Y (AID 544); conditions: SH-SY5Y neuroblastoma cell viability; viability change, negative = cytotoxic: at 92.2 µM (top of the series);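 note: cells exposed to compound for 40 hours; nearly all actives have a fitted effect of over 55% in size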
In short: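 Quantitative HTS in SH-SY5Y neuroblastoma cells, 40 hr treatment at 37 °C, ATP content by luciferase luminescence; AC50 from Hill fits.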

O=c1c(O)c(-c2ccc(O)cc2)oc2cc(O)cc(O)c12
inactive: Potency [1] > 20.6 µM and > 46 µM | Potency [2] > 20.6 µM and > 46 µM | outcome [3] | Potency [4] | Potency [5] | Potency [6] | Potency [7] | outcome [8] | Potency [9] | caspase-3 activation [10] 1.17% | Potency [11] | outcome [12] | outcome [13] | Potency [14] | caspase-3 activation [15] -0.85% | Potency [16]

CN(C)CCC(c1ccccc1)c1ccccn1 (centres undefined)
inactive: outcome [3] | Potency [4] | activity change, negative = cytotoxicity [17] -2.83% | Potency [5] | Potency [18] | Potency [19] | Potency [6] | Potency [7] | Potency [9] | caspase-3 activation [10] 1.03% | Potency [11] | outcome [12] | outcome [13] | Potency [14] | caspase-3 activation [15] 0.331% | Potency [16]

CS(=O)c1ccc(-c2nc(-c3ccc(F)cc3)c(-c3ccncc3)[nH]2)cc1 (centres undefined)
inactive: Potency [1] > 46 µM | Potency [2] > 46 µM

O=C(O)Cc1cccc2ccccc12
inactive: outcome [3] | Potency [4] | activity change, negative = cytotoxicity [17] -29.6% | Potency [5] | Potency [18] | Potency [19] | Potency [6] | Potency [7] | Potency [9] | caspase-3 activation [10] 1.08% | Potency [11] | outcome [12] | outcome [13] | Potency [14] | caspase-3 activation [15] 0.654% | Potency [16]

CCCCCCCCCCCC1=C(O)C(=O)C=C(O)C1=O
inactive: Potency [1] > 46 µM | Potency [2] > 46 µM | outcome [3] | outcome [8]
